Laboratory results reported in PubChem BioAssay (NCI).
The panel holds about 83,000 compounds, 20% with a hit somewhere; the sample as a whole holds those more often.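 Values shown are percent growth following 48 h exposure of cells in 96-well plates to a single concentration of compound; below 10 was considered active.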 The source made the active and inactive calls.

What was measured:
Test in all cases: NCI-60 one-dose screen, 48 h (100 = growth as untreated, 0 = no growth, -100 = all killed)
NCI-H23 lung = details: 10 µM unless noted
NCI-H226 lung = details: 10 µM unless noted
NCI-H322M lung = details: 10 µM unless noted
NCI-H460 lung = details: 10 µM unless noted
HOP-92 NSCLC = details: 10 µM unless noted
NCI-H522 lung = details: 10 µM unless noted
A549/ATCC NSCLC = details: 10 µM unless noted
786-0 renal = details: 10 µM unless noted
COLO 205 colon = details: 10 µM unless noted
DU-145 prostate = details: 10 µM unless noted
K-562 leukemia = details: 10 µM unless noted
MALME-3M melanoma = details: 10 µM unless noted
MDA-MB-231 breast = details: 10 µM unless noted
RXF 393 renal = details: 10 µM unless noted
SF-268 CNS = details: 10 µM unless noted
SF-295 CNS = details: 10 µM unless noted
SF-539 CNS = details: 10 µM unless noted
UACC-257 melanoma = details: 10 µM
M14 melanoma = details: 10 µM unless noted

Measured: growth

COc1ccc(CCN2C(=O)CSC2=S)cc1OC
inactive: NCI-H23 lung 98.9% | NCI-H226 lung 100% | NCI-H322M lung 101% | NCI-H460 lung 102% | HOP-92 NSCLC 68.7% | NCI-H522 lung 55.1% | A549/ATCC NSCLC 97.2% | 786-0 renal 94.9% | COLO 205 colon 117% | DU-145 prostate 18.9% | K-562 leukemia 64.8% | MALME-3M melanoma 95.6% | MDA-MB-231 breast 80.4% | RXF 393 renal 59.2% | SF-268 CNS 100% | SF-295 CNS 102% | SF-539 CNS 93.9% | UACC-257 melanoma 96.4% | M14 melanoma 94.3%

CS(=O)(=O)c1nccc(-c2c(-c3ccc(F)c(OCc4ccccc4)c3)nc3sccn23)n1
active: HOP-92 NSCLC -5.33% | DU-145 prostate -64%
inactive: NCI-H23 lung 98.4% | NCI-H226 lung 82.1% | NCI-H322M lung 22.3% | NCI-H460 lung 43.5% | NCI-H522 lung 74.1% | A549/ATCC NSCLC 103% | 786-0 renal 80.5% | COLO 205 colon 106% | K-562 leukemia 75.9% | MALME-3M melanoma 115% | MDA-MB-231 breast 93.1% | RXF 393 renal 94.7% | SF-268 CNS 104% | SF-295 CNS 98.5% | SF-539 CNS 95.1% | UACC-257 melanoma 17.8% | M14 melanoma 51.7%

CCN1C(=O)N(CC)C2SC(N/N=C/c3cccs3)=NC21 (stereo unspecified)
active: NCI-H460 lung 3.74% | HOP-92 NSCLC -7.41% | NCI-H522 lung -47.9% | COLO 205 colon -63% | SF-539 CNS -9.73% | M14 melanoma 6.49%
inactive: NCI-H23 lung 25.8% | NCI-H226 lung 36% | NCI-H322M lung 46.6% | A549/ATCC NSCLC 20.3% | 786-0 renal 17.9% | DU-145 prostate 14.6% | K-562 leukemia 11.5% | MALME-3M melanoma 66.4% | MDA-MB-231 breast 24.5% | RXF 393 renal 72.5% | SF-268 CNS 35.7% | SF-295 CNS 17.1% | UACC-257 melanoma 54.2%

CC(=O)NC(C)(C)C(=O)N1CCC[C@H]1C(=O)NC(C)(C)C(=O)N[C@@H](C)C(=O)NC(C)(C)C(=O)NC(C)(C)C(=O)N[C@@H](CCC(N)=O)C(=O)NC(C)(C)C(=O)N[C@H](C(=O)NC(C)(C)C(=O)NCC(=O)N[C@@H](CC(C)C)C(=O)NC(C)(C)C(=O)N1CCC[C@H]1C(=O)N[C@H](C(=O)NC(C)(C)C(=O)NC(C)(C)C(=O)N[C@@H](CCC(N)=O)C(=O)N[C@@H](CCC(N)=O)C(=O)N[C@H](CO)Cc1ccccc1)C(C)C)C(C)C
inactive: NCI-H23 lung 21.1% [4.25 µM] | NCI-H226 lung 29.8% [4.25 µM] | NCI-H322M lung 71.1% [4.25 µM] | NCI-H460 lung 29.9% [4.25 µM] | NCI-H522 lung 10.6% [4.25 µM] | A549/ATCC NSCLC 26.7% [4.25 µM] | 786-0 renal 80.5% [4.25 µM] | DU-145 prostate 43.5% [4.25 µM] | K-562 leukemia 22.2% [4.25 µM] | MDA-MB-231 breast 36.5% [4.25 µM] | RXF 393 renal 18% [4.25 µM] | SF-268 CNS 32.9% [4.25 µM] | SF-295 CNS 22.2% [4.25 µM] | SF-539 CNS 24.5% [4.25 µM] | M14 melanoma 51.3% [4.25 µM]
active: HOP-92 NSCLC -10.1% [4.25 µM] | COLO 205 colon -25.1% [4.25 µM] | MALME-3M melanoma -10.6% [4.25 µM]

COc1cc(-c2noc(C[C@@H](NC(=O)OCc3ccccc3)C(C)C)n2)cc(OC)c1OC
inactive: NCI-H23 lung 96.9% | NCI-H226 lung 101% | NCI-H322M lung 92.3% | NCI-H460 lung 102% | HOP-92 NSCLC 88.3% | NCI-H522 lung 92.1% | A549/ATCC NSCLC 100% | 786-0 renal 101% | COLO 205 colon 117% | DU-145 prostate 108% | K-562 leukemia 94.4% | MALME-3M melanoma 94.4% | MDA-MB-231 breast 92.1% | RXF 393 renal 102% | SF-268 CNS 97.5% | SF-295 CNS 105% | SF-539 CNS 102% | UACC-257 melanoma 98.5% | M14 melanoma 100%

CC(=O)NC(C)(C)C(=O)N1CCC[C@H]1C(=O)NC(C)(C)C(=O)N[C@@H](C)C(=O)NC(C)(C)C(=O)N[C@@H](C)C(=O)N[C@@H](CCC(N)=O)C(=O)NC(C)(C)C(=O)N[C@H](C(=O)NC(C)(C)C(=O)NCC(=O)N[C@@H](CC(C)C)C(=O)NC(C)(C)C(=O)N1CCC[C@H]1C(=O)N[C@H](C(=O)NC(C)(C)C(=O)NC(C)(C)C(=O)N[C@@H](CCC(N)=O)C(=O)N[C@@H](CCC(N)=O)C(=O)N[C@H](CO)Cc1ccccc1)C(C)C)C(C)C
inactive: NCI-H23 lung 41% [4.25 µM] | NCI-H226 lung 57.2% [4.25 µM] | NCI-H322M lung 97.3% [4.25 µM] | NCI-H460 lung 74.1% [4.25 µM] | HOP-92 NSCLC 60% [4.25 µM] | NCI-H522 lung 48% [4.25 µM] | A549/ATCC NSCLC 49.4% [4.25 µM] | 786-0 renal 97.4% [4.25 µM] | COLO 205 colon 46.7% [4.25 µM] | DU-145 prostate 62.9% [4.25 µM] | K-562 leukemia 42.8% [4.25 µM] | MALME-3M melanoma 57.1% [4.25 µM] | MDA-MB-231 breast 77.7% [4.25 µM] | RXF 393 renal 82.7% [4.25 µM] | SF-268 CNS 64.3% [4.25 µM] | SF-295 CNS 55.1% [4.25 µM] | SF-539 CNS 62.2% [4.25 µM] | M14 melanoma 68.5% [4.25 µM]

Cc1cn(-c2cc(NC(=O)c3cncc(C#Cc4cnc5ccc(O[C@@H]6CCOC6)nn45)c3)cc(C(F)(F)F)c2)cn1
active: NCI-H23 lung -46.6% | NCI-H226 lung -16% | NCI-H322M lung -12.7% | NCI-H460 lung -76.9% | HOP-92 NSCLC -44.6% | NCI-H522 lung -69.3% | A549/ATCC NSCLC -75.3% | 786-0 renal -88.2% | COLO 205 colon -84.9% | DU-145 prostate -86.5% | K-562 leukemia -17.6% | MALME-3M melanoma -83% | MDA-MB-231 breast -35.5% | RXF 393 renal -91.5% | SF-268 CNS -42.1% | SF-295 CNS -21.7% | SF-539 CNS -90.5% | UACC-257 melanoma -19% | M14 melanoma -96.2%
